LMNA splice mod: LMNA splicing modulation; HeLa LMNA splicing GFP/RFP minigene ratio, 48 h; Potency, µM (highest dose often 46.1 µM), usual class: inhibitors; 0.01% of 200,000 active; AID 1487; active means well fitted inhibition curve with a large enough effect in the signal ratio, with a control signal flat, not every such curve was filed as active; inconclusive means small, poorly fitted or top-dose-only effect, or effect the other way, or a change in a side signal; the % refers to the signal ratio
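S3 HeLa stable clones carrying a lamin A-EGFP splicing minigene plus DsRed2 were seeded at 600 cells/well in Opti-MEM with 2% FBS, pin-dosed and incubated 48 h at 37°C. Acumen cytometry (488 nm) gave the GFP/RFP total-intensity ratio.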
HTT ATP protect: cytoprotection in Huntington HTT-Q103 PC12 cell model; PC12 HTT-Q103 induced, cytoprotection, ATP luminescence, 40 h; Potency, µM (series often up to 56.4 µM), most hits filed as activators; 0.14% of 230,000 active; AID 1471; further: nearly all actives have a fitted effect of over 45% in size
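Readout: ATPlite luminescence (ATP level). Model: stable PC12, inducible Htt exon1 Q103-GFP. Inducer: tebufenozide, 100 nM final. Compounds: dose series. No G418 in medium.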
HTT aggregate: reduces HttQ103-GFP aggregates in PC12 cells | PC12 HttQ103-GFP aggregates, Acumen cytometry, 40 h | Potency, µM (doses to about 46.1 µM), usual class: inhibitors | 1.1% of 220,000 active | AID 1688; further: nearly all actives have a fitted effect of over 60% in size
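Inducible Q103 Huntingtin exon 1–GFP PC12 line, 1500 cells/well in phenol red free DMEM with 5% equine and 5% calf serum. Tebufenozide 100 nM induced expression; compounds titrated; aggregates quantified by cytometry.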
IMPase Li cell: membrane-permeable IMPase blocker, potentiated with lithium; CHO-M1 cells, IP1 TR-FRET (IP-One), carbachol + lithium; Potency, µM (top dose mostly 59.4 µM), usual class: inhibitors; 0.35% of 210,000 active; AID 1457;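 further: IP1 builds up when IMPase is blocked and the TR-FRET signal falls; nearly all actives have a fitted effect of over 50% in size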
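Concentration–response in CHO-M1 cells, lithium-potentiated; 30 min at 37C. IP1 detected by competitive TR-FRET after 10 min lysis at RT. Hill-fitted AC50.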
NPSR antagonist: neuropeptide S receptor (human) antagonism, cAMP; AID 1461; Potency, µM (highest dose often 38.3 µM), usual class: inhibitors; CHO-NPSR cells, cAMP TR-FRET, antagonist mode; 1% of 220,000 active; further: nearly all actives have a fitted effect of over 50% in size
Target sequence (Q6W5P4 whole entry, looked up): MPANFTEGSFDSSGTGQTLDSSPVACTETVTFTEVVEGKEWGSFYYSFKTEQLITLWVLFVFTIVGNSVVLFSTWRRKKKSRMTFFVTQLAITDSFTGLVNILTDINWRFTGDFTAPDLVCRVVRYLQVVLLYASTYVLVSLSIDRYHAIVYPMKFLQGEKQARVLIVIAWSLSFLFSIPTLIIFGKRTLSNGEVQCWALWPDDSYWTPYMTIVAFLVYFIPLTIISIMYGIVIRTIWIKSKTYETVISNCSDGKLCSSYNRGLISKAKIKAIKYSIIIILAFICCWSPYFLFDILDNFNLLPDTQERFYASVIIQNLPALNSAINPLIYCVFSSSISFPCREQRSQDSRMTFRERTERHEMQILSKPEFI
IMPase inh: IMPase inhibition in cells | AID 901 | 120,000 tested, under 10 active | CHO-M1 cells, IP1 accumulation, HTRF TR-FRET ratio | P97697 | inhibition (IP1 accumulation), % at 46.1 µM; active means well fitted curve in the direction sought with a large enough effect in the signal ratio, not every such curve was filed as active; inconclusive means small, poorly fitted or top-dose-only effect, or a change in a side signal; inactive means no such curve, though single readings can be large or run the other way; the % refers to the signal ratio;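 further: cells stimulated with carbachol in lithium chloride buffer; higher means more IMPase inhibition seen as more IP1 and lower FRET ratio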
Target sequence (P97697 whole entry, looked up): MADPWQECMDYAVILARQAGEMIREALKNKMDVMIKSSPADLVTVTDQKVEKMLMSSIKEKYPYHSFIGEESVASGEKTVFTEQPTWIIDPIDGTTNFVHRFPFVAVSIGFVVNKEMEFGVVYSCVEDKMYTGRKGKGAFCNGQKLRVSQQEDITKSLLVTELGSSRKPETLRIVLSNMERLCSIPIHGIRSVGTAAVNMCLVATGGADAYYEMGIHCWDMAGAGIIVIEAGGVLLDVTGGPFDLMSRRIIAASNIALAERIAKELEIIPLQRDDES
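In this qHTS, compounds (final up to 46 uM) act on CHO-M1 cells that are then activated through the M1 receptor with carbachol, in pH 7.4 buffer containing 50 mM LiCl, for 30 min. IP1 accumulation is quantified by the IP-One immunoassay.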
Of the large screens only hits and unclear results are named; the others gave an inactive call. In the library only some 1.6% were active in any assay of this set; here they are far more common. Unless noted, the call rests on the fitted dose curve; in most records, active means well fitted curve in the direction sought with a large enough effect; inconclusive means small, poorly fitted or top-dose-only effect, or another doubt; inactive means no such curve, though single readings can be large; an effect the other way counts as inactive or inconclusive.

CCCC(=O)N1CCN(c2ccc(C(=O)c3ccc(OC)c(Br)c3)cc2F)CC1	none
COc1ccc(-n2c(C)cc(C(=O)CSc3ccc(NC(C)=O)cc3)c2C)cc1	LMNA splice mod inconclusive, HTT aggregate 12.6µM (no result: IMPase inh)
O=C(CSc1cccc2cccc(Cl)c12)OCC(=O)N1CCN(C(=O)c2ccco2)CC1	IMPase Li cell 10µM
CCOC(=O)c1ccc(CN(Cc2ccc(F)cc2)S(=O)(=O)c2ccc(F)c(C(=O)Nc3cc(Cl)ccc3OC)c2)cc1	none (no result: HTT ATP protect, HTT aggregate, IMPase Li cell, NPSR antagonist, IMPase inh)
CCSc1nnc(NC(=O)CCc2ccc(OC)cc2)s1	HTT aggregate inconclusive, IMPase Li cell inconclusive (no result: HTT ATP protect, IMPase inh)
CC1Cc2nc(SCC(N)=O)n(Cc3ccccc3)c(=O)c2S1 (stereo not given)	none (no result: LMNA splice mod, IMPase Li cell, IMPase inh)
Cc1ccc(C(C)C)cc1NC(=O)Nc1ccc([N+](=O)[O-])cc1	NPSR antagonist 10µM (no result: LMNA splice mod, IMPase Li cell, IMPase inh)
Cc1cc2ccccc2c[n+]1CC(O)C[n+]1cc2ccccc2cc1C	none (no result: LMNA splice mod, HTT aggregate, NPSR antagonist, IMPase inh)
Cc1ccc2cc3cc(C(=O)N(CC(=O)NC4CCCC4)c4cccc(C)c4C)sc3nc2c1	HTT ATP protect 3.16µM, NPSR antagonist inconclusive
Brc1ccc2c(c1)c1cc(Br)ccc1n2CC1CO1 (stereo not given)	none (no result: LMNA splice mod, HTT aggregate, NPSR antagonist, IMPase inh)
COc1ccc(C(=O)CSc2cc(C)nc3nc(C)nn23)cc1OC	HTT ATP protect 12.6µM (no result: HTT aggregate)
Cc1cc(=O)oc2c(CN3CCN(C)CC3)c(O)c(Cl)cc12	IMPase Li cell 13µM, IMPase inh inconclusive
Cc1nc(C(F)(F)F)c(C(=O)N/N=C(\N)c2ccccn2)s1	HTT aggregate 22µM (no result: LMNA splice mod, IMPase inh)
c1csc(-c2csc3ncnc(NCCCN4CCOCC4)c23)c1	LMNA splice mod inconclusive, HTT aggregate 7.94µM
CN(C)CC(O)Cn1c2ccc(Br)cc2c2cc(Br)ccc21 (stereo not given)	none (no result: LMNA splice mod, HTT aggregate, NPSR antagonist, IMPase inh)
Cc1sccc1/C=N/NC(=O)c1cccc2ccccc12	none (no result: HTT ATP protect, IMPase inh)
Cc1nc(OCc2ccccc2)c2ccccc2n1	none
COc1ccccc1-c1cc(C(F)(F)F)nc(S(C)(=O)=O)n1	LMNA splice mod inconclusive, HTT aggregate inconclusive, NPSR antagonist 7.9µM
OCc1cc2c(cn1)[nH]c1ccccc12	none (no result: LMNA splice mod, HTT aggregate, NPSR antagonist, IMPase inh)
NC(=S)n1[nH]c(-c2ccc([N+](=O)[O-])cc2)c(N=Nc2ccc(Cl)cc2)c1=O	LMNA splice mod inconclusive, HTT aggregate 7.9µM (no result: IMPase inh)
Cc1ncc(COP(=O)(O)O)c(C)c1O	none (no result: LMNA splice mod, HTT aggregate, NPSR antagonist, IMPase inh)
N[C@H](Cc1c[nH]c2ccccc12)C(=O)O	LMNA splice mod inconclusive, HTT aggregate 32µM (no result: NPSR antagonist, IMPase inh)
COc1ccccc1-c1nnc(Sc2nc([N+](=O)[O-])nn2C)o1	LMNA splice mod inconclusive, HTT ATP protect 17.8µM (no result: HTT aggregate)
CC1=CC(=C2C(=O)c3ccccc3C2=O)C=C(C)O1	IMPase Li cell inconclusive, NPSR antagonist inconclusive
O[C@@H](C1=C/C(=C\c2ccncc2)c2ccccc21)c1ccncc1	none (no result: LMNA splice mod, HTT aggregate, NPSR antagonist, IMPase inh)
CCOc1ccc(S(=O)(=O)Nc2cc(Cl)ccc2O)cc1	LMNA splice mod inconclusive, HTT aggregate 22.4µM
C/C(N)=C(/C#N)C(=O)CSc1nc2ccccc2c(=O)n1-c1ccc(C)c(Cl)c1	IMPase Li cell 11µM
Cc1nc2ccccc2cc1OCc1ccc(Cl)cc1	LMNA splice mod inconclusive, HTT aggregate 7.9µM (no result: HTT ATP protect)
CC1=NN(c2ccc(C)cc2)C(=O)/C1=C\C=C\c1ccccc1	none (no result: HTT ATP protect, IMPase inh)
CCCCCC(=O)c1ccc(O)cc1O	HTT aggregate 0.141µM (no result: IMPase inh)
C/C(=N\NC(=O)CSCc1ccc([N+](=O)[O-])cc1)c1ccccc1O	LMNA splice mod inconclusive, HTT aggregate 10µM (no result: HTT ATP protect, IMPase inh)
c1ccc(-n2cnc3cc(NCc4ccco4)ccc32)cc1	LMNA splice mod inconclusive (no result: IMPase inh)
COc1ccccc1CCn1c(=O)c(-c2ccc(F)cc2)nc2cncnc21	HTT ATP protect inconclusive (no result: LMNA splice mod, HTT aggregate, NPSR antagonist, IMPase inh)
COc1cccc(-n2ccn(CC(=O)c3ccc(F)cc3)c(=O)c2=O)c1	none (no result: HTT ATP protect, HTT aggregate, IMPase Li cell, NPSR antagonist, IMPase inh)
CC1(C)CC(=O)C(/C=N/c2ccccn2)=C(O)C1	HTT aggregate 22µM (no result: IMPase Li cell)
Cc1nc([N+](=O)[O-])c(Sc2nc3ccccc3n2C)n1Cc1ccccc1	LMNA splice mod inconclusive, HTT aggregate 10µM (no result: IMPase inh)
COc1ccccc1OCC(=O)/C=C1/N(C)c2ccccc2C1(C)C	HTT aggregate inconclusive (no result: IMPase inh)
CCSc1nc2c(c(=O)n1Cc1ccccc1)SC(C)C2 (stereo not given)	LMNA splice mod inconclusive, HTT aggregate 28.2µM, NPSR antagonist inconclusive
